Screening data as filed in PubChem BioAssay.
Compounds with a hit are over-represented: about 2.3% of the library has one in this group of screens.
PLCg1 inh: PLC-gamma1 enzyme inhibitors, primary screen, biochemical, fluorescence, purified enzyme; 1-phosphatidylinositol 4,5-bisphosphate phosphodiesterase gamma-1 (Homo sapiens), P19174; fluorogenic substrate; inhibition, % at 12.2 µM; hit rate 0.84% among 370,000; AID 720700, 2013; in the data active = inhibition above about 9.5%
LEDGF integ inh: blockers of LEDGF/p75-dependent integrase strand transfer – biochemical, TR-FRET, high throughput, primary screen | HIV-1 integrase (with human LEDGF/p75) | TR-FRET IN-LEDGF/p75 DNA integration, Eu/Cy5 | inhibition, % at 3.7 µM | hit rate 0.64% among 370,000 | AID 743269, 2014;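 active = inhibition above the screen-wide mean plus 3 SD, cut at about 13% in these data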;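 also: signal is the Cy5 over europium emission ratio at 671 and 618 nm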
PLC-beta3 inh: human PLC-beta3 inhibitors, primary screen, biochemical, fluorescence | 1-phosphatidylinositol 4,5-bisphosphate phosphodiesterase beta-3 (Homo sapiens), Q01970 | Purified PLC-beta3, fluorogenic substrate | inhibition, % at 12.2 µM | hit rate 0.18% among 370,000; in the data active = inhibition above about 11%
MBD2 DNA inh: inhibitors of MBD2 binding to methylated DNA, primary screen, biochemical, TR-FRET, DNA-binding domain, human. hit rate 0.31% among 370,000. inhibition, % at 4.4 µM. MBD2 binding to methylated oligonucleotide. Methyl-CpG-binding domain protein 2 (Homo sapiens), Q9UBB5; in the data active = inhibition above about 13%
UHRF1 MBD2 ctr: UHRF1 methylated DNA binding inhibitors, primary screen, counter-screen for MBD2 inhibitor project, biochemical, TR-FRET, human UHRF1, single concentration; E3 ubiquitin-protein ligase UHRF1 (Homo sapiens), Q96T88; UHRF1 binding to methylated oligo; inhibition, % at 4.4 µM; hit rate 0.75% among 370,000;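 also: UHRF1 SRA domain binding a hemimethylated CpG hairpin DNA probe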
Target sequence (Q96T88 whole entry, looked up, the tested form may be a part): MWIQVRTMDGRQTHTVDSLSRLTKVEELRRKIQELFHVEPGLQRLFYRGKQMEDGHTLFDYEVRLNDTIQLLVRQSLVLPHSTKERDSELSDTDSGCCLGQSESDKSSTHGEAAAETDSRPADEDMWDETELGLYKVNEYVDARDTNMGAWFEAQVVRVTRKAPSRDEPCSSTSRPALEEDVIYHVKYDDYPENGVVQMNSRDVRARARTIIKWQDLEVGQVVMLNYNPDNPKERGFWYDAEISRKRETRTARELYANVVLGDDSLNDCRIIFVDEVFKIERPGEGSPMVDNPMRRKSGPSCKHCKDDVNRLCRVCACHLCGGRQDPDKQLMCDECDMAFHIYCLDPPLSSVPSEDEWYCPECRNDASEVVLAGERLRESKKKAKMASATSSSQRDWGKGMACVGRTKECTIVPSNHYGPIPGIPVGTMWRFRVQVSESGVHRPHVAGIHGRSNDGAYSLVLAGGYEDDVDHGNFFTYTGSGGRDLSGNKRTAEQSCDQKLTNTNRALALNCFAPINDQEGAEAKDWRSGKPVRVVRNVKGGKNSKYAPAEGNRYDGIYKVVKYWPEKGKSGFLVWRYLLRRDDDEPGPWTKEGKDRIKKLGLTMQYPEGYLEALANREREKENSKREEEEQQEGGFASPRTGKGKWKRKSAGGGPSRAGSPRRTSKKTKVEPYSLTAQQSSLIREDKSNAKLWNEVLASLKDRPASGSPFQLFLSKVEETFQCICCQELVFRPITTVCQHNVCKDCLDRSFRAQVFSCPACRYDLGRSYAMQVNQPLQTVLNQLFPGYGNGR
UHRF1 ctr MBD2: UHRF1 methylated DNA binding inhibitors, counter-screen for MBD2 inhibitor project, biochemical, TR-FRET, human UHRF1. shares compounds with MBD2 DNA inh. UHRF1 binding to methylated oligonucleotide. inhibition, % at 4.4 µM. hit rate 25% among 1,000. AID 720530, 2013;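 also: UHRF1 SRA domain binding a labeled hemimethylated CpG hairpin DNA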
MBD2 confirm: inhibitors of MBD2 binding to methylated DNA, confirmation, biochemical, TR-FRET, DNA-binding domain, human; shares compounds with MBD2 DNA inh; TR-FRET MBD2-DBD binding to methylated oligonucleotide; inhibition, % at 4.4 µM; hit rate 26% among 1,000; in the data active = inhibition above about 14%
Numbers stand for hits; – = inactive; · = no result shown; ! = a repeat was not active. Rule as the data show it, unless noted: active = inhibition above about 21%; inactive = the rest.

SMILES | PLCg1 inh | LEDGF integ inh | PLC-beta3 inh | MBD2 DNA inh | UHRF1 MBD2 ctr | UHRF1 ctr MBD2 | MBD2 confirm
O=C(NCCc1ccccc1)OCc1cn(-c2cccc(F)c2F)nn1 | – | – | – | – | – | · | ·
O=C(N=C1SC2CS(=O)(=O)CC2N1CCc1ccccc1)C1CCCCC1 (configuration not stated) | – | – | – | 86.3 | – | – | –
CCc1ccccc1Nc1nc(N)nc(COC(=O)c2c(C)noc2C)n1 | – | – | – | 13.6 | 23.3 | – | –
C=CCN(CC=C)C(=O)c1ccc2nc(Cc3ccc(OC)c(OC)c3)oc2c1 | – | – | – | – | – | · | ·
O=S(=O)(c1sccc1Br)n1c(CN2CCOCC2)nc2ccccc21 | – | – | – | – | – | · | ·
CCCc1ccc(C(=O)NNC(=O)c2ccc(Br)cc2)cc1 | – | – | – | 14.6 | – | – | –
O=S1(=O)c2ccc(N3CC[C@H](O)C3)cc2O[C@H]2CCN1C2 | – | – | – | – | – | · | ·
O=C(CNC(=O)c1ccccc1)OCN1C(=O)c2ccccc2C1=O | – | – | – | 14.5 | – | – | –
CC1CN(Cc2c(O)ccc3c2oc(=O)c2ccccc23)CC(C)O1 (configuration not stated) | – | – | – | 15.8 | – | – | –
Cc1c(C(N)=O)cc([N+](=O)[O-])cc1[N+](=O)[O-] | – | – | – | 17.0 | 22.5 | – | –
C=CCn1c(C)cc(C(=O)CSc2nc3ccccc3[nH]2)c1C | – | – | – | 19.5 | – | – | –
CN(Cc1ccccc1N1CCCC1)C(=O)c1cc2ccccc2o1 | – | – | – | – | – | · | ·
C=CCn1c(SCC(=O)OC(C)C)nnc1-c1ccc(C)cc1 | – | – | – | 14.5 | – | – | –
CCc1c(C)nc(SCC(=O)Nc2c(C)n(C)n(-c3ccccc3)c2=O)[nH]c1=O | – | – | – | 19.8 | – | – | –
COC(=O)c1ccc(NC(=S)Nc2ccc(O)cc2)cc1 | – | – | – | – | – | · | ·
COC(=O)[C@]12CCCCC=C1N(Cc1cccc3ccccc13)C(=O)[C@H](CC(=O)N1CCC(c3ccccc3)CC1)C2 | – | – | – | – | – | · | ·
CCC(=O)N1Cc2cc(C(=O)NCC(F)(F)F)nc(-c3cccc(-c4cncnc4)c3)c2[C@H]1CCO | – | – | – | 13.7 | 25.6 | – | –
Cc1ccc(C(=O)NCC(=O)NC2CCC(C)CC2)s1 (configuration not stated) | – | – | – | 97.9 | – | – | –
CN(Cc1ccccc1N1CCCC1)C(=O)c1cc2cc(Cl)ccc2o1 | – | – | – | 31.2 | – | – | –
c1ccc(-n2nc3c(ccc4cnnc43)[nH]2)cc1 | – | – | – | 14.9 | – | – | –
COc1ccc(N(C(=O)c2ccccc2)S(=O)(=O)c2cccs2)cc1 | – | – | – | – | – | · | ·
C=CCN1C(C(=O)OC)CN(Cc2cn(Cc3ccc(Cl)cc3)nn2)CCS1(=O)=O (configuration not stated) | – | – | – | – | – | · | ·
Cc1c2ccncc2cc2c1[nH]c1ccccc12 | – | – | – | – | – | · | ·
COC(=O)[C@]1(Sc2ccccc2)CC(=O)N[C@@H]1c1ccccc1 | – | – | – | – | – | · | ·
CC1(C(=O)NCCC(F)(F)F)Cc2c(-c3cccc(C(F)(F)F)c3)ccnc2O1 (configuration not stated) | – | – | – | – | – | · | ·
SMILES | PLCg1 inh | LEDGF integ inh | PLC-beta3 inh | MBD2 DNA inh | UHRF1 MBD2 ctr | UHRF1 ctr MBD2 | MBD2 confirm
COC(=O)C1(C)NCCc2c1[nH]c1ccccc21 (configuration not stated) | – | – | – | – | – | · | ·
Cc1ccc(OCC(=O)c2c(N)n(C)c(=O)n(C)c2=O)c([N+](=O)[O-])n1 | – | – | – | 18.6 | 22.5 | 35.5 | 17.2
CCCCCC(=O)Nc1ccc(S(=O)(=O)Nc2cc(OC)nc(OC)n2)cc1 | – | – | – | – | – | · | ·
COC(=O)NNC(=O)COc1ccc2ccccc2c1Br | – | – | – | – | – | · | ·
O=Cc1ccc(N2CCN(S(=O)(=O)c3ccc4c(c3)CC(=O)N4)CC2)cc1 | – | 23.5 | – | 14.6 | – | – | –
CC(C)CC1Nc2ncnc(N3CCOCC3)c2N(Cc2ccc(Cl)cc2)C1=O (configuration not stated) | – | – | – | 20.6! | 23.6! | – | –
CN(C)/C=C1\N=C(c2ccc(Cl)cc2Cl)OC1=O | – | – | – | 16.4 | – | – | –
Cc1ccc(-n2c(SCC(=O)Nc3ccccc3-c3ccccc3)nnc2-c2ccccn2)cc1 | – | – | – | – | – | · | ·
Cc1cc(NC(=O)C2CCN(S(=O)(=O)c3cnc[nH]3)CC2)ccc1Br | – | – | – | 13.8 | – | – | –
CC(=O)Nc1ccc(S(=O)(=O)NC(CC(=O)O)c2ccc(OC(C)C)cc2)cc1 (configuration not stated) | – | – | – | 16.6 | 23.2 | – | –
O=C(c1cc(F)ccc1F)N1CCC(Oc2cccnc2)CC1 | – | – | – | – | – | · | ·
COc1ccc(C(=O)N(CC(=O)NC(C)(C)C)c2ccc3c(c2)OCCO3)cc1OC | – | – | – | 16.4 | – | – | –
COc1ccc(-n2cc(COC(=O)NCCc3ccccc3)nn2)cc1 | – | – | – | – | – | · | ·
CC1(C)CC(=O)C2=C(C1)OC(N)=C(C#N)[C@@H]2c1ccccc1[N+](=O)[O-] | – | – | – | 17.6 | – | – | –
O=C(Nc1nc2ncccn2c1-c1ccc(F)cc1)C1CC1 | – | – | – | – | – | · | ·
CCN(CC)S(=O)(=O)c1ccc(N2CCOCC2)c(NC(=O)c2ccc(C#N)cc2)c1 | – | – | – | 14.2 | 25.0 | – | –
COc1ccc(CNC(=O)CC[C@H]2O[C@@H](n3cc(C)c(=O)[nH]c3=O)C[C@@H]2O)cc1 | – | – | – | – | – | · | ·
